# Measurements as given in ChEMBL document CHEMBL4513216, “Probing the Open Global Health Chemical Diversity Library for Multistage-Active Starting Points for Next-Generation Antimalarials” (ACS Infect Dis, 2020).
# Out of some 69,000 compounds screened, about 8,600 (12%) showed an effect of 50% or more. Shown is part of a subset that was picked to be rich in strong results.
# Test system: Plasmodium berghei
# Assay: Screen against P. berghei liver stage (PbLuc), transformed with Luciferase, at 10uM
# Format: functional, HepG2
# Details: tested at 10 uM
row,SMILES,INHIBITION [%]
1,c1ccc(Cc2noc(CN3CCc4cncnc4C3)n2)cc1,19.6
2,CS(=O)(=O)N[C@@H]1CN(C(=O)c2ccccn2)C[C@@H]2CCCO[C@@H]21,34.6
3,CSc1nccn1-c1cccc(C(=O)NCCC(=O)NC(C)C)c1,15.5
4,CN1CCN(C(=O)Cc2cccc(F)c2)Cc2cccnc21,-3.19
5,COc1ncccc1CN1CCC2(CC1)CC(OCC1CC1)CO2 (centres undefined),56.4
6,CCc1nnsc1C(=O)NC1CCN(c2ccccn2)CC1,-7.9
7,CCOc1ccc2[nH]c(=O)c(CN3CCCC(CO)(CO)C3)cc2c1,-46.4
8,Cc1cnc(CNC(=O)CCCn2cnc3ccccc3c2=O)cn1,34.6
9,Cc1cc(C)n(C2CCN(Cc3c(-c4cc(C)on4)nn(C)c3Cl)C2)n1 (centres undefined),28.5
10,CCNc1ncc(C(=O)N(C)CCc2nc3cc(Cl)ccc3[nH]2)cn1,41.5
11,CN1CC2(CCN(Cc3ncc[nH]3)CC2)CC1=O,53.7
12,O=C1C[C@@H]2CC[C@H](CN1)N2C(=O)CCc1ccccc1,11.2
13,CC(=O)N(Cc1ncc(C)o1)C1CCN(CCc2ccncc2)C1 (centres undefined),12.7
14,CC(C)N1CCc2onc(Cn3cccc3)c2C1,4.02
15,Cc1cc(Cl)ccc1C(=O)C1CCCN(Cc2cnc(N(C)C)s2)C1 (centres undefined),83
16,CN1C(=O)CCC12CCN(Cc1ccco1)CC2,16.1
17,Cc1nnc(C(C)N2CCc3[nH]c4ccc(Cl)cc4c3C2)o1 (centres undefined),61.3
18,CC(C)(C)c1cc(NC(=O)CN2CCc3cncnc3C2)on1,-9.76
19,Cc1ccc(C)c(CSc2nnc(C(N)C(C)C)o2)c1 (centres undefined),21.8
20,CNC(=O)[C@@H]1C[C@H]2CN(C(=O)c3ccco3)C[C@H]2N1C(C)C,16.4
21,Cc1n[nH]c(C)c1CCc1n[nH]c(=O)n1Cc1cccs1,-54.9
22,Cc1nc(C)n(CC2CCCN(CCc3ccccc3)C2)n1 (centres undefined),38.8

row,SMILES,INHIBITION [%]
1,CN(C(=O)c1cccnc1)C1CCCN(CCc2ccccc2)C1 (centres undefined),42.2
2,CC(c1cccnc1)N1CCN(CCO)CC1 (centres undefined),60
3,Cn1nc(CNc2ncccn2)c2c1CN(c1cnccn1)CC2,32.1
4,Cc1csc(C(=O)N2CCC(S(C)(=O)=O)CC2)c1,43.7
5,c1ccc(CCN2CCc3c(ncn3C3CC3)C2)nc1,-24.7
6,Cn1cccc1C(=O)N1CCCC2(CCCN2Cc2cccnc2)C1 (centres undefined),56.9
7,Cc1ccc(CN2CCOCC3(CCN(Cc4cccs4)C3)C2)o1 (centres undefined),-34
8,OC1CCN(c2ccnc(NCCc3ccccc3Cl)n2)CC1,39.1
9,COCCC1(C(=O)O)CCCN(C(=O)c2cnc3c(c2)CCCC3)C1 (centres undefined),47.1
10,O=C(CCOCC(F)(F)F)N1CCCC(n2ccnc2)C1 (centres undefined),-63.3
11,CCc1noc(C(C)N2CCc3c(ncn3C3CC3)C2)n1 (centres undefined),-1.04
12,CCOc1ccccc1CNC1CCCN(Cc2noc(C)n2)C1 (centres undefined),21.5
13,CC(=O)Nn1ccc2c(nnc3c(-c4ccc(F)cc4)cnn32)c1=O,58.5
14,COc1cc(C)nc(N2CCN(C(C)c3nc(C)no3)CC2)n1 (centres undefined),-72.5
15,CCOCc1ncn2c1CN(C(=O)c1ccoc1)CC2,39.2
16,c1coc(CN2C[C@H](OCC3CCOCC3)[C@H]3COC[C@H]32)c1,21
17,COc1cccc(OCC(=O)N2CCCSCC2CN2CCOCC2)c1 (centres undefined),44.9
18,O=C(C1CCOC1)N1CCC2(CC1)CN(c1ncccn1)CCO2 (centres undefined),25.2
19,O=C(Cn1cccc(S(=O)(=O)N2CCCC2)c1=O)c1ccccc1Cl,16.6
20,Cc1nccnc1C1CCN(C2CCCC2O)CC1 (centres undefined),-59.6
21,O=C(NCCNc1cnccn1)N1CCCC1,19.4
22,O=C(O)COc1ccc(Cl)cc1CN1CCC2(CCNCC2)CC1,5.46

row,SMILES,INHIBITION [%]
1,Cn1cc(C(=O)NCCc2csc(-c3ccccc3)n2)ccc1=O,-8.92
2,Cc1c(C(=O)N2CCNC(=O)C2)sc2nc[nH]c(=O)c12,20.6
3,CCOC(=O)c1cnn(-c2cc(C)ccn2)c1N,-104
4,CNC(=O)CN1CC[C@H]2CN(C(=O)c3ccccc3C)C[C@H]2C1,-28
5,CC(C)NC(=O)c1ccn(COc2c(Cl)cccc2Cl)n1,35
6,NC(=O)CSCC(=O)NCC1CCCC1,50.4
7,Cc1cc(C(=O)N2CCCC3(COCCN(CCN(C)C)C3)C2)no1 (centres undefined),56.1
8,CC1(C)[C@@H]2CC=C(CN3CCCn4nc(C(=O)NCCO)cc4C3)[C@H]1C2,68.4
9,CCc1nc(C(=O)N2CC(C(C)C)Nc3ccccc32)c[nH]1 (centres undefined),3.13
10,O=c1[nH]c2c(-c3ccccn3)nsc2c(=O)n1CC1CC1,7.3
11,Cn1cc(CN2C[C@@H]3COC[C@]3(COCC3CC3)C2)cn1,33.1
12,CN(Cc1nc2ccsc2c(=O)[nH]1)CC1CCCCC1,-21.8
13,O=C(c1cscn1)N1CCC2(CCN(Cc3nccs3)CC2)C1,14.8
14,COc1ccc(S(=O)(=O)C(F)(F)F)cc1NC(=O)CSCC#N,48.3
15,CC(C)Nc1nc(N2CCCC2)nc2c1CN(c1ncc(F)cn1)CC2,65.8
16,COc1ccc(Cn2ccnc2)cc1F,-20.7
17,O=C(N1CCCC1)N1CCOCC2(CCN(Cc3cccs3)C2)C1 (centres undefined),66.8
18,O=C(c1cscn1)N1CCC2(CN(Cc3ccncc3)C2)C1,24.9
19,O=C(Cc1ccccc1F)NCC1CCN(CCc2ccccc2)C1 (centres undefined),26.7
20,CN(CCCC1CCCO1)S(=O)(=O)NCc1ccccc1 (centres undefined),16.1
21,CCS(=O)(=O)N1CCc2ncnc(OC)c2CC1,79.2
22,CC(NC(=O)CCC1CCCCC1)c1nnc2n1CCC2 (centres undefined),-31.8

row,SMILES,INHIBITION [%]
1,COCCN1CC[C@]2(CN(Cc3ccccn3)C[C@H]2C)C1=O,-2.03
2,CCC(C(=O)NCC1=CCCN(C)C1)c1ccccc1 (centres undefined),0.348
3,COc1ccccc1CN(C)C(=O)CN1CC(n2nc(C)cc2C)C1,89.4
4,NC(=O)C1CCN(C(=O)c2ccn(-c3cccc(F)c3)n2)C1 (centres undefined),23.5
5,CN(C)CCNc1ncccc1CNC(=O)Nc1cc(F)cc(F)c1,55.6
6,COc1cncc(-n2ccnc2-c2ccc(C(=O)O)s2)c1,14.6
7,O=C(c1ccc(Cn2cc(Br)cn2)cc1)N1CCOCC1,37.7
8,Cn1cc(CN(CC2(O)CNCCOC2)C2CCCCC2)cn1 (centres undefined),38.5
9,Cc1nc(C)c(C(=O)Nc2ccc(-c3nnc(N(C)C)o3)cc2)o1,6.02
10,Cc1cc(NC(=O)CN2CCn3c(nnc3C3CC3)C2)on1,25.3
11,CC(=O)N1CCC1c1cc(N2CCNC(=O)C2)nc(C)n1 (centres undefined),12.84
12,O=C(CCOCc1ccccc1)NS(=O)(=O)N1CCOc2ccccc21,-13.6
13,Cc1cc(NC(=O)CNC2CCc3ncnn3C2)on1 (centres undefined),6.67
14,Cc1ccc(CN2CC(O)CN(C(=O)OCC(C)C)CC2=O)cc1 (centres undefined),18.4
15,O=C(CC1CC1)N1CCC2(COCc3cnc(-c4cccnc4)nc32)C1 (centres undefined),42.1
16,CSc1nc(N)cc(N2C[C@H]3CC[C@@H](C2)N(Cc2cscn2)C3=O)n1,9.4
17,CC(=O)N1CC(=O)N(c2ccccc2)CC12CCN(Cc1cccs1)C2 (centres undefined),6.38
18,Cn1nnc(NCc2ccccc2OCc2ccc(Cl)cc2)n1,4.07
19,CC(CO)(NC(=O)NCc1ccc(Br)s1)C1CC1 (centres undefined),-12.7
20,O=C(Cc1ccsc1)N1C[C@@H]2COC[C@]2(COc2cccnc2)C1,39.4
21,COc1c(CNCc2cccc(Cn3cncn3)c2)c(C)nn1C,-21.8
22,Cc1ccccc1C(=O)N1CCC(n2nnc3cc(F)ccc32)CC1,-30.1

row,SMILES,INHIBITION [%]
1,CCN1CCCn2c(nc(CNC(=O)c3cnoc3C)cc2=O)C1,-24
2,Cc1cc2[nH]c(=O)oc2cc1S(=O)(=O)N1C[C@@H](N(C)C)[C@H](C(C)C)C1,26.5
3,OCC1CCCN1c1cc(NCc2cccnc2)ncn1 (centres undefined),-7.35
4,CCC1=N[C@@]2(CC[C@@H]3CN(Cc4cccc(Cl)c4)C[C@@H]32)C(=O)N1C,30.3
5,CC(C)CN1CC2(CCN(C(=O)c3cnccn3)CC2)CC1=O,-33
6,Cc1nc(CNCC2Cn3nncc3CO2)cs1 (centres undefined),5.89
7,CN(C)CC(Nc1nc(N)nc2c1CCNCC2)c1ccccc1 (centres undefined),72.7
8,CCOc1c(Br)cc(/C=C/c2ncc(C(=O)O)s2)cc1OC,-39.3
9,Cc1cc(C2CCCN2Cc2ccc(C(=O)Nc3nccs3)cc2)on1 (centres undefined),7.97
10,Cc1ccc(CCNC(=O)N2CCC(Cc3cnn(C)c3)C2)cn1 (centres undefined),-3.58
11,CN(C)c1ncccc1CNC(=O)NCc1cccs1,41.2
12,Cn1cc(CCNC(=O)CCc2ccc3c(c2)OCO3)cn1,31.3
13,O=C(NC1(c2nccs2)CCCC1)c1[nH]nc(C2CC2)c1Cl,56.6
14,CCSc1cc(C(=O)NCc2ccc(C(=O)NC)cc2)ccn1,76.5
15,CNC(=O)c1cccnc1NCc1ccc(-n2cccn2)cc1,26.4
16,Cc1ccccc1-c1cncc(C2CCN(Cc3ccccn3)CC2)n1,19.6
17,CCCn1ncc2c(C(=O)Nc3cnn(CC)c3C)cc(C3CC3)nc21,-9.98
18,Cc1nc(N2CCOCC2)nc2c1CCN(Cc1ccsc1)CC2,60.5
19,CCNC(=O)C1(Cc2cc(-c3ccccc3)no2)CCCN(C)C1 (centres undefined),10.9
20,COc1ccc(N(c2ccc(OC)cc2)c2ccc(C(=O)O)s2)cc1,69.3
21,Fc1cccc(O[C@@H]2C[C@H]3CN(Cc4ccncc4)CCN3C2)c1,90.7
